For orientation: AC50 means the concentration at which the activity in the assay is half-maximal.

Calls of active or inactive are those of the source. The calls were made as follows: active = hit-call score of the fitted dose curve at least 0.9, where 1 is the maximum; inactive = score below 0.9.

The record followed here is PubChem BioAssay (EPA / NIEHS).

Read-out in experiment [1]: Tissue Factor, F3 (gene 2152)
Briefly: BSK_CASM3C_TissueFactor: BioMAP Diversity Plus: CASM3C Assay for Tissue Factor Biomarker Activity (AID 2283052).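 Also: cell surface tissue factor protein level read by ELISA.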 Conditions: primary human coronary artery smooth muscle cells; actives raise or lower the signal.

Read-out in experiment [2]: Interferon-gamma inducible Protein 10 (IP10), CXCL10 (gene 3627)
Briefly: BSK_hDFCGF_IP10: BioMAP Diversity Plus: hDFCGF Assay for Interferon-gamma inducible Protein 10 (IP10) Biomarker Activity (AID 2283053). Conditions: primary human foreskin fibroblasts; actives raise or lower the signal. The procedure, abridged: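 Human foreskin fibroblast primary cells (hDFCGF system) were dosed with chemical and assayed at 24 h; IP-10 measured by ELISA. Activity fitted bidirectionally relative to DMSO negative control as baseline.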

Read-out in experiment [3]: Urokinase-type plasminogen activator receptor (uPAR), PLAUR (gene 5329)
The experiment in a line: BSK_CASM3C_uPAR: BioMAP Diversity Plus: CASM3C Assay for Urokinase-type plasminogen activator receptor (uPAR) Biomarker Activity (AID 2283054).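 Also: cell-surface uPAR protein level quantified by ELISA.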 Conditions: primary human coronary artery smooth muscle cells; actives raise or lower the signal.

Read-out in experiment [4]: Vascular cell adhesion molecule 1 (VCAM1), VCAM1 (gene 7412)
The experiment in a line: BSK_CASM3C_VCAM1: BioMAP Diversity Plus: CASM3C Assay for Vascular cell adhesion molecule 1 (VCAM1) Biomarker Activity (AID 2283055).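 Also: VCAM-1 protein level quantified by ELISA on the cells.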 Conditions: primary human coronary artery smooth muscle cells; actives raise or lower the signal.

Read-out in experiment [5]: Collagen III, COL3A1 (gene 1281)
Briefly: BSK_hDFCGF_CollagenIII: BioMAP Diversity Plus: hDFCGF Assay for Collagen III Biomarker Activity (AID 2283056). Conditions: primary human foreskin fibroblasts; actives raise or lower the signal. The procedure, abridged: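 Human foreskin primary fibroblasts were exposed to test chemicals for 24 h, after which collagen III was quantified by ELISA. Activity was fitted bidirectionally against DMSO as negative control and baseline.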

Read-out in experiment [6]: Epidermal growth factor receptor (EGFR), EGFR (gene 1956)
Briefly: BSK_hDFCGF_EGFR: BioMAP Diversity Plus: hDFCGF Assay for Epidermal growth factor receptor (EGFR) Biomarker Activity (AID 2283057). Conditions: primary human foreskin fibroblasts; actives raise or lower the signal. The procedure, abridged: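 Primary human foreskin fibroblasts were exposed to compound for 24 h, after which cell-surface EGFR was quantified by ELISA. Activity was fitted bidirectionally against the DMSO negative control as baseline.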

Read-out in experiment [7]: Interleukin-8 (IL8), CXCL8 (gene 3576)
The experiment in a line: BSK_hDFCGF_IL8: BioMAP Diversity Plus: hDFCGF Assay for Interleukin-8 (IL8) Biomarker Activity (AID 2283058). Conditions: primary human foreskin fibroblasts; actives raise or lower the signal. The procedure, abridged:
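hDFCGF human dermal fibroblasts; 24 h chemical exposure; IL-8 by ELISA; bidirectional curve fit vs DMSO baseline; gain or loss of signal scored.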

Read-out in experiment [8]: Macrophage colony-stimulating factor (MCSF), CSF1 (gene 1435)
The experiment in a line: BSK_hDFCGF_MCSF: BioMAP Diversity Plus: hDFCGF Assay for Macrophage colony-stimulating factor (MCSF) Biomarker Activity (AID 2283060). Conditions: primary human foreskin fibroblasts; actives raise or lower the signal. The procedure, abridged: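 Human foreskin primary fibroblasts were treated with test chemical for 24 h, and M-CSF was then measured by ELISA. Data were fitted bidirectionally against DMSO as the negative control and activity baseline.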

Experiment [9] in a line: BSK_hDFCGF_SRB: Viability Assessment in the BioMAP Diversity Plus: hDFCGF Assay (AID 2283061).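 Also: cells exposed to compound for 24 h before the read.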 Conditions: primary human foreskin fibroblasts. The procedure, abridged:
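Human foreskin primary fibroblasts were treated with compound and assessed 24 h after dosing. Total protein was measured by sulforhodamine B staining (0.1% SRB after 10% TCA fixation, 560 nm read) as a cytotoxicity marker, with bidirectional fitting against DMSO baseline.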

Read-out in experiment [10]: TIMP metallopeptidase inhibitor 1 (TIMP1), TIMP1 (gene 7076)
Briefly: BSK_hDFCGF_TIMP1: BioMAP Diversity Plus: hDFCGF Assay for TIMP metallopeptidase inhibitor 1 (TIMP1) Biomarker Activity (AID 2283062). Conditions: primary human foreskin fibroblasts; actives raise or lower the signal. The procedure, abridged: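 Primary human foreskin fibroblasts in the hDFCGF system were dosed with compound for 24 h, then TIMP-1 was measured by ELISA. Activity was fitted bidirectionally relative to DMSO control; parallel SRB staining assessed cytotoxicity.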

Read-out in experiment [11]: Monokine induced gamma interferon (MIG), CXCL9 (gene 4283)
The experiment in a line: BSK_hDFCGF_MIG: BioMAP Diversity Plus: hDFCGF Assay for Monokine induced gamma interferon (MIG) Biomarker Activity (AID 2283063). Conditions: primary human foreskin fibroblasts; actives raise or lower the signal. An outline of the steps:
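ELISA read-out of MIG from primary human dermal fibroblasts 24 h post-dosing. Gain or loss of signal fitted bidirectionally, DMSO as baseline.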

Read-out in experiment [12]: Matrix Metallopeptidase 1 (MMP1), MMP1 (gene 4312)
Briefly: BSK_hDFCGF_MMP1: BioMAP Diversity Plus: hDFCGF Assay for Matrix Metallopeptidase 1 (MMP1) Biomarker Activity (AID 2283064). Conditions: primary human foreskin fibroblasts; actives raise or lower the signal. The procedure, abridged: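 hDFCGF primary fibroblasts (human foreskin); chemical added; 24 h; MMP1 by ELISA; bidirectional fit vs DMSO.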

Read-out in experiment [13]: Vascular cell adhesion molecule 1 (VCAM1), VCAM1 (gene 7412)
The experiment in a line: BSK_hDFCGF_VCAM1: BioMAP Diversity Plus: hDFCGF Assay for Vascular cell adhesion molecule 1 (VCAM1) Biomarker Activity (AID 2283065). Conditions: primary human foreskin fibroblasts; actives raise or lower the signal. An outline of the steps:
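Primary human foreskin fibroblasts (hDFCGF system) were dosed with chemical and VCAM-1 was measured by ELISA 24 h later. Bidirectional curve fitting used DMSO as negative control and activity baseline.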

Read-out in experiment [14]: Plasminogen activator inhibitor-1 (PAI1), SERPINE1 (gene 5054)
The experiment in a line: BSK_hDFCGF_PAI1: BioMAP Diversity Plus: hDFCGF Assay for Plasminogen activator inhibitor-1 (PAI1) Biomarker Activity (AID 2283066). Conditions: primary human foreskin fibroblasts; actives raise or lower the signal. The procedure, abridged: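 Human foreskin fibroblasts in the hDFCGF system were dosed with compound for 24 h; PAI-1 was quantified by ELISA. Bidirectional curve fitting used DMSO as negative control and baseline.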

Read-out in experiment [15]: Intercellular Adhesion Molecule 1 (ICAM1), ICAM1 (gene 3383)
The experiment in a line: BSK_KF3CT_ICAM1: BioMAP Diversity Plus: KF3CT Assay for Intercellular Adhesion Molecule 1 (ICAM1) Biomarker Activity (AID 2283067). Conditions: primary human keratinocytes with fibroblasts; actives raise or lower the signal. The procedure, abridged: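 Human keratinocyte plus foreskin fibroblast primary co-culture was exposed to chemical for 24 h. ICAM-1 was then quantified by ELISA, and the data were fit bidirectionally against DMSO as the negative control and baseline.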

Read-out in experiment [16]: Interferon-gamma inducible Protein 10 (IP10), CXCL10 (gene 3627)
Briefly: BSK_KF3CT_IP10: BioMAP Diversity Plus: KF3CT Assay for Interferon-gamma inducible Protein 10 (IP10) Biomarker Activity (AID 2283068). Conditions: primary human keratinocytes with fibroblasts; actives raise or lower the signal. An outline of the steps:
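ELISA read-out of IP-10 after 24 h chemical dosing of human skin primary co-culture (keratinocytes, foreskin fibroblasts). Gain or loss of signal relative to DMSO, bidirectional curve fit.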

Experiment [17] in a line: BSK_KF3CT_SRB: Viability Assessment in the BioMAP Diversity Plus: KF3CT Assay (AID 2283069).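 Also: fitted for both signal gain and loss against DMSO baseline.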 Conditions: primary human keratinocytes with fibroblasts. The procedure, abridged: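 Keratinocytes co-cultured with foreskin fibroblasts (human primary); chemical added, 24 h; fix 10% TCA, stain 0.1% SRB, A560. Bidirectional fit vs DMSO.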
Read-out in experiment [18]: Interleukin-1 alpha (IL1a), IL1A (gene 3552)
Briefly: BSK_KF3CT_IL1a: BioMAP Diversity Plus: KF3CT Assay for Interleukin-1 alpha (IL1a) Biomarker Activity (AID 2283070). Conditions: primary human keratinocytes with fibroblasts; actives raise or lower the signal. The procedure, abridged: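 Chemicals were dosed onto co-cultured human keratinocytes and foreskin fibroblasts, IL-1a was quantified by ELISA at 24 h, and activity was fitted in both directions relative to DMSO controls.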

Experiment [19] in a line: BSK_hDFCGF_Proliferation: Cell Proliferation Assessment in the BioMAP Diversity Plus: hDFCGF Assay (AID 2283059).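 Also: curves fitted for both rise and fall of signal versus DMSO baseline.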 Conditions: primary human foreskin fibroblasts. An outline of the steps:
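Sub-confluent human foreskin fibroblast cultures receive test chemical […]. Relative cell number is quantified by sulforhodamine B staining (0.1%, after 10% TCA fixation) at 560 nm, with bidirectional fitting referenced to DMSO.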

Read-out in experiment [20]: TIMP metallopeptidase inhibitor 2 (TIMP2), TIMP2 (gene 7077)
The experiment in a line: BSK_KF3CT_TIMP2: BioMAP Diversity Plus: KF3CT Assay for TIMP metallopeptidase inhibitor 2 (TIMP2) Biomarker Activity (AID 2283071). Conditions: primary human keratinocytes with fibroblasts; actives raise or lower the signal. An outline of the steps: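 Human primary keratinocyte/foreskin fibroblast co-culture dosed with chemical and sampled at 24 h. TIMP-2 levels quantified by ELISA; bidirectional fitting against DMSO negative control as baseline.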

Consider `CCCCCCC(=O)OCC`, for which the result in experiment [1], in experiment [2], in [3], in experiment [4], in experiment [5] and in [6] was inactive. Also, the result in experiment [7], in experiment [8], in experiment [9], in experiment [10], in experiment [11] and in experiment [12] was inactive. Further, the outcome in experiment [13], in experiment [14], in experiment [15], in [16], in experiment [17] and in experiment [18] was inactive.

Consider `Cc1ccccc1Cl`, for which the outcome in experiment [1], in experiment [2], in experiment [3], in [4], in experiment [5] and in [7] was inactive. For the same compound, the result in [19], in [8], in [9], in experiment [10], in [11] and in [12] was inactive. Moreover, the outcome in [13], in [14], in experiment [15], in experiment [16], in experiment [17] and in [18] was inactive.

As for `Nc1ccc(S(=O)(=O)c2ccc(N)cc2)cc1`, the result in experiment [1], in [2], in [3], in experiment [4], in experiment [5] and in experiment [7] was inactive. Also, the outcome in experiment [19], in [8], in [9], in [10], in experiment [11] and in [12] was inactive. For the same compound, the outcome in experiment [13], in [14], in [15], in experiment [16], in experiment [17] and in experiment [18] was inactive.

Consider `COc1cc(C=O)ccc1O`, for which the result in [1], in experiment [2], in experiment [3], in experiment [4], in experiment [5] and in experiment [6] was inactive. The result in experiment [7], in experiment [8], in experiment [9], in [10], in experiment [11] and in experiment [12] was inactive. The result in experiment [13], in [14], in [15], in [16], in experiment [17] and in experiment [18] was inactive. In addition, the result in [20] was inactive.

Take `Cc1oc(-c2ccccc2)nc1CCOc1cccc2c1ccn2CCC(=O)O`: the outcome in [1], in experiment [2], in experiment [3], in experiment [4], in [5] and in experiment [7] was inactive. The outcome in experiment [19], in experiment [8], in experiment [9], in experiment [10], in [11] and in experiment [12] was inactive. Further, the result in experiment [13], in experiment [14], in [15], in experiment [16], in [17] and in experiment [18] was inactive.

Regarding `C=CCc1ccc(O)c(OC)c1`, the result in experiment [1], in experiment [2], in experiment [3], in [4], in [5] and in [7] was inactive. Further, the result in experiment [19], in experiment [8], in experiment [9], in [10], in [11] and in [12] was inactive. In addition, the result in experiment [13], in experiment [14], in experiment [15], in experiment [16], in experiment [17] and in experiment [18] was inactive.

Regarding `Cc1c(C(=O)O)c(O)cc2c1C(=O)c1c(O)c([C@@H]3O[C@H](CO)[C@@H](O)[C@H](O)[C@H]3O)c(O)c(O)c1C2=O`, the outcome in [1], in experiment [2], in experiment [3], in experiment [4], in experiment [5] and in experiment [7] was inactive. The result in [8], in experiment [9], in experiment [10], in [11], in [12] and in [13] was inactive. Besides, the outcome in experiment [14], in experiment [15], in experiment [16], in experiment [17] and in experiment [18] was inactive. Besides, the half-maximal activity concentration (AC50) in experiment [19] is 3.88 µM (active).

As to `CCCCOC(=O)CCCCCCCCC(=O)OCCCC`, the outcome in experiment [1], in [2], in [3], in experiment [4], in experiment [5] and in experiment [6] was inactive. Besides, the outcome in experiment [7], in [8], in experiment [9], in experiment [10], in experiment [11] and in [12] was inactive. Further, the result in experiment [13], in [14], in experiment [15], in experiment [16], in experiment [17] and in experiment [18] was inactive.
